Source: PubChem BioAssay AID1259421 (Broad Institute, 2018)
“And” between values parts separate entries of the source, which are not always exact repeats. Equal entries are not always repeated. About 610 (9.5%) of roughly 6,400 compounds were called active. Cut-off read from the data, not from the text of the source: active = activity change below about -70%; inconclusive = no clear call, values can overlap the other calls; inactive = above that. The entries come from a sample that favours actives as a whole. Some structures have more than one record in an assay (separate samples or runs), and their calls can disagree.

Assay: T. gondii ME49Luc in HeLa cells, luciferase assay, 72 h, no IFN-y (AID 1259421)
Conditions: stronger effect = lower value, concentration not given here
With `C[C@H](NC(=O)c1sccc1OCc1ccc(Cl)cc1)c1ccccc1` the activity change, negative = inhibition was 28.7% (inactive). In the case of `CN1C2CC(OC(=O)[C@H](CO)c3ccccc3)C[C@H]1[C@H]1OC21` (stereo partly drawn), the activity change, negative = inhibition is reported as 1.54% (inactive). For `COc1cc(N2CCC(N3CCN(C)CC3)CC2)ccc1Nc1ncnc(Nc2ccccc2S(=O)(=O)C(C)C)n1`, the activity change, negative = inhibition was -35.3% (inactive). In the case of `COCCOc1ccc2c(c1)ncn2-c1ccc2cccc(N3CCC(N)CC3)c2n1`, the activity change, negative = inhibition is reported as -89.9% (active). For `CC(=O)N[C@H](Cc1c[nH]c2ccccc12)C(=O)OCc1cc(C(F)(F)F)cc(C(F)(F)F)c1`, the activity change, negative = inhibition was 6.34% (inactive). For `C[C@@H](O)CNC(C)(C)CC(=O)N[C@@H]1CCc2ccccc2N(Cc2ccc(-c3ccccc3-c3nn[nH]n3)cc2)C1=O`, the activity change, negative = inhibition was 8.07% (inactive). With `CCOC(=O)C1=C(N)Oc2ccc(Br)cc2[C@H]1[C@H](C#N)C(=O)OCC` the activity change, negative = inhibition was -65.8% (inactive). With `CC(=O)c1ccc(O)c(C(N)=O)c1` the activity change, negative = inhibition was 7.8% (inactive). In the case of `CC(=O)c1c(O)c(C)c(O)c2c1OC1=CC(=O)C(C(C)=O)C(=O)[C@@]12C` (stereo partly drawn), the activity change, negative = inhibition is reported as 16.8% (inactive). With `COc1cccc(CCc2ccccc2OCC[C@@H]2C[C@@H](O)CN2C)c1` the activity change, negative = inhibition was -6.08% (inactive) and -38.5% (inactive). For `COc1cc([C@@H]2c3cc4c(cc3[C@H](O)[C@H]3COC(=O)[C@H]23)OCO4)cc(OC)c1OC`, the activity change, negative = inhibition was -64.9% (inactive). For `Cc1ncc(NC(=O)c2ccc(CN3CCN(C)CC3)c(C(F)(F)F)c2)cc1Nc1nccc(-c2cccnc2)n1`, the activity change, negative = inhibition was -77.9% (active). With `Cc1ccc(S(N)(=O)=O)cc1` the activity change, negative = inhibition was 13.5% (inactive). For `CC1CN(CCCn2c3ccccc3c3ccccc32)CC(C)N1` (stereo not drawn), the activity change, negative = inhibition was -30.6% (inactive). In the case of `COc1cc(N2CCC(N3CCN(C)CC3)CC2)ccc1Nc1ncc(Cl)c(Nc2ccccc2S(=O)(=O)C(C)C)n1`, the activity change, negative = inhibition is reported as -84.8% (active). For `CN[C@@H]1C(OC2[C@H](O[C@H]3[C@H](O)[C@@H](O)[C@H](N=C(N)N)[C@@H](O)[C@@H]3N=C(N)N)OC(C)[C@]2(O)CO)OC(CO)C(O)C1O` (stereo partly drawn), the activity change, negative = inhibition was 3.82% (inactive). With `COc1ccc(C(=O)N2CCCc3cc(C4=NNC(=O)SC4C)ccc32)cc1OC` (stereo not drawn) the activity change, negative = inhibition was -41.6% (inactive). In the case of `CCC(=O)N1CCN(c2ccc(-n3c(=O)ccc4cnc5ccc(-c6cnc7ccccc7c6)cc5c43)cc2C(F)(F)F)CC1`, the activity change, negative = inhibition is reported as -56% (inactive). In the case of `Clc1cccc(Nc2nnc(-c3ccccc3)c3ccccc23)c1`, the activity change, negative = inhibition is reported as -1.93% (inactive) and 0.598% (inactive). In the case of `COc1cc(-c2coc3cc(OCc4ccccc4)c(OC)c(O)c3c2=O)cc(OCc2ccccc2)c1OC`, the activity change, negative = inhibition is reported as -39.8% (inactive). For `Cc1cc(C(C)Nc2ccccc2)c2nc(N3CCOCC3)cc(=O)n2c1` (stereo not drawn), the activity change, negative = inhibition was 14.5% (inactive). In the case of `COc1ccc2c3c1OC1CC(O)C=CC31CCN(C)C2` (stereo not drawn), the activity change, negative = inhibition is reported as 4.76% (inactive). For `Clc1ccc(C(Cn2ccnc2)OCc2csc3c(Cl)cccc23)c(Cl)c1` (stereo not drawn), the activity change, negative = inhibition was -75.6% (active). For `CC(=O)NC(Cc1ccccc1)C(=O)O` (stereo not drawn), the activity change, negative = inhibition was 20.2% (inactive). For `CN(C)C(=N)N=C(N)N`, the activity change, negative = inhibition was 11% (inactive) and -0.508% (inactive). With `Cc1ccc(C(=O)Nc2cccc(C(F)(F)F)c2)cc1Nc1nc(-c2cccnc2)nc2c1cnn2C` the activity change, negative = inhibition was -48.8% (inactive). For `CN(CCOc1ccc(NS(C)(=O)=O)cc1)CCc1ccc(NS(C)(=O)=O)cc1`, the activity change, negative = inhibition was -7.15% (inactive) and -5.58% (inactive). With `COc1ccc(Cn2ccc3ccc(C(=O)NO)cc32)cc1` the activity change, negative = inhibition was 1.1% (inactive). In the case of `COc1ccc(CCN2CCN(CCCc3ccccc3)CC2)cc1OC`, the activity change, negative = inhibition is reported as -27.2% (inactive). With `C[C@@H]1CC[C@H]2[C@@H](C)C(O)O[C@@H]3O[C@]4(C)CC[C@@H]1[C@]32OO4` (stereo partly drawn) the activity change, negative = inhibition was -85.4% (active). In the case of `CNC(=O)[C@@H](c1ccccc1)N1CCc2cc(OC)c(OC)cc2[C@@H]1CCc1ccc(C(F)(F)F)cc1`, the activity change, negative = inhibition is reported as 7.93% (inactive). For `CC/C=C\C/C=C\C/C=C\C/C=C\C/C=C\C/C=C\CCC(=O)OCC`, the activity change, negative = inhibition was 4.98% (inactive). With `CNc1ncnc2c1ncn2[C@@H]1O[C@H](CO)[C@@H](O)[C@H]1O` the activity change, negative = inhibition was 13.6% (inactive). With `CC(C)[N+]1(C)C2CCC1CC(OC(=O)C(CO)c1ccccc1)C2` (stereo not drawn) the activity change, negative = inhibition was 0.0846% (inactive). For `O=C(CCCCCCC(=O)Nc1ccccc1)NO`, the activity change, negative = inhibition was -84% (active) and -91.4% (active) and -89.3% (active). For `CCc1nc(N)nc(N)c1-c1ccc(Cl)cc1`, the activity change, negative = inhibition was -89.2% (active) and -80% (active). For `Cc1cc(OCc2nnc(SC3CCCC3)n2-c2cccnc2)ccc1-c1ccc(S(C)(=O)=O)cc1`, the activity change, negative = inhibition was -79.2% (active). In the case of `CCn1ccnc1CC1COc2ccccc2O1` (stereo not drawn), the activity change, negative = inhibition is reported as 16.5% (inactive) and 6.37% (inactive). For `CSCC[C@H](NC(=O)[C@@H](N)Cc1c[nH]c2ccccc12)C(=O)N[C@@H](CC(=O)O)C(=O)N[C@@H](Cc1ccccc1)C(N)=O`, the activity change, negative = inhibition was 17% (inactive). With `Oc1c(I)cc(I)c2cccnc12` the activity change, negative = inhibition was -8.85% (inactive) and -77.3% (active). In the case of `CN1CC(=O)N/C1=N/C(=O)Nc1cccc(Cl)c1`, the activity change, negative = inhibition is reported as 32.6% (inactive) and 26.4% (inactive). With `O=S(=O)(O)C(F)(F)F.O=S(=O)(O)C(F)(F)F.O=S(=O)(O)C(F)(F)F.[Bi]` the activity change, negative = inhibition was 11% (inactive). For `COC12CC(COC(=O)c3cncc(Br)c3)CN(C)C1Cc1cn(C)c3cccc2c13` (stereo not drawn), the activity change, negative = inhibition was 13.7% (inactive). For `Cc1c(N(C)C)c(=O)n(-c2ccccc2)n1C`, the activity change, negative = inhibition was 13% (inactive). With `CC1(C)SC2C(NC(=O)[C@H](NC(=O)N3CCNC3=O)c3ccccc3)C(=O)N2C1C(=O)O` (stereo partly drawn) the activity change, negative = inhibition was 33.6% (inactive). In the case of `CC(C)(C#N)c1ccc(N2C(=O)OCc3cnc4ccc(-c5cnc6ccccc6c5)cc4c32)cc1`, the activity change, negative = inhibition is reported as -90.7% (active). For `N[C@@]1(C(=O)O)CS(=O)(=O)[C@H]2[C@H](C(=O)O)[C@H]21`, the activity change, negative = inhibition was 8.77% (inactive). With `C#C[C@]1(O)CCC2C3CCc4cc(O)ccc4C3CC[C@@]21C` (stereo partly drawn) the activity change, negative = inhibition was -81.3% (active). For `C=CC(C)(O)CC[C@@H]1[C@@]2(C)CCCC(C)(C)C2CC[C@@]1(C)O` (stereo partly drawn), the activity change, negative = inhibition was 13.1% (inactive). For `Cc1cc2c(C(C)C)c(O)c(O)c(C=O)c2c(O)c1-c1c(C)cc2c(C(C)C)c(O)c(O)c(C=O)c2c1O`, the activity change, negative = inhibition was -70.8% (active) and -12.6% (inactive). For `COC(=O)NC(C(=O)N[C@@H](Cc1ccccc1)C(O)CN(Cc1ccc(-c2ccccn2)cc1)NC(=O)C(NC(=O)OC)C(C)(C)C)C(C)(C)C` (stereo partly drawn), the activity change, negative = inhibition was -10.1% (inactive). With `O=C(Nc1ccccc1)c1cc([N+](=O)[O-])ccc1Cl` the activity change, negative = inhibition was 14.5% (inactive) and 9.52% (inactive). With `C=C1CCC2[C@](C)(CO)[C@H](O)CC[C@@]2(C)[C@@H]1C/C=C1/C(=O)OC[C@H]1O` (stereo partly drawn) the activity change, negative = inhibition was 9.67% (inactive).
